PP5 primary: inhibitors of human protein phosphatase 5 (PP5). purified PP5c, OMFP substrate fluorescence. inhibition, % at 6.7 µM. AID 1987. 0.18% of 320,000 active;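 active means inhibition above the campaign's mean inhibition across all tested compounds plus 3 SD, cut at about 9.5% in these data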;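 further: 0% = DMSO only and 100% = 100 µM cantharidin control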
PAFAH2 FP inh: PAFAH2 (human) inhibition; 0.99% of 340,000 active; recombinant PAFAH2, FP-rhodamine activity probe, fluorescence polarization; inhibition, % at 3.39 µM; Q99487;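 active means inhibition above the mean over all tested compounds plus 3 SD, cut at about 30% in these data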;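 further: inhibitors block probe labeling of enzyme so polarization drops; 0% = enzyme with DMSO and 100% = wells lacking PAFAH2 protein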
PAFAH1B3 FP inh: PAFAH1B3 (human) inhibition. recombinant PAFAH1B3, FP-rhodamine probe, fluorescence polarization. inhibition, % at 3.39 µM. 0.28% of 340,000 active. AID 492972;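 active means inhibition above the screen-wide average of all tested compounds plus 3 SD, cut at about 25% in these data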;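 further: 0% = enzyme with DMSO only and 100% = wells lacking PAFAH1B3 protein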
Target sequence (Q15102 whole entry, looked up): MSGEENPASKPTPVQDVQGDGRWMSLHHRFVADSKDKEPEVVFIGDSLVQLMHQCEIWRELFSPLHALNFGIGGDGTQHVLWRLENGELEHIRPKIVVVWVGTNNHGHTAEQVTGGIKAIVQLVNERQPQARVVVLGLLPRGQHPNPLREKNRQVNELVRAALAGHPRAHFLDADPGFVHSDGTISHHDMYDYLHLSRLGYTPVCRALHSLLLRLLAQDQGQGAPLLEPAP
Fh CTSL1 inh: counter-screen for PFM18AAP inhibitors: inhibitors of F. hepatica cathepsin L1; 0.49% of 300,000 active; inhibition, % at 5.96 µM; recombinant F. hepatica cathepsin L1, Z-Leu-Arg-MCA fluorescence;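 active means inhibition above the mean of all tested compounds plus 3 SD, set per screening campaign, cut at about 17% in these data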;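 further: 0% = plate median of test compound wells and 100% = 1 µM Z-Phe-Ala-diazomethylketone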
pPAFAH inh: inhibitors of human plasma PAF acetylhydrolase (pPAFAH); Q13093; recombinant pPAFAH, FP-rhodamine probe fluorescence polarization; inhibition, % at 3.39 µM; 1.5% of 330,000 active; AID 463082;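 active means inhibition above the mean inhibition across the screen plus 3 SD, cut at about 25% in these data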;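 further: inhibitors block binding of the rhodamine activity-based probe so polarization drops; 0% = enzyme with DMSO and 100% = wells lacking pPAFAH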
PAFAH1B2 FP inh: PAFAH1B2 (human) inhibition; P68402; recombinant PAFAH1B2, FP-rhodamine activity probe, fluorescence polarization; inhibition, % at 3.39 µM; 1.2% of 340,000 active;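 active means inhibition above the mean of all tested compounds plus 3 SD, cut at about 24% in these data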;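 further: 0% = enzyme with DMSO and 100% = wells lacking PAFAH1B2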
Target sequence (P68402 whole entry, looked up): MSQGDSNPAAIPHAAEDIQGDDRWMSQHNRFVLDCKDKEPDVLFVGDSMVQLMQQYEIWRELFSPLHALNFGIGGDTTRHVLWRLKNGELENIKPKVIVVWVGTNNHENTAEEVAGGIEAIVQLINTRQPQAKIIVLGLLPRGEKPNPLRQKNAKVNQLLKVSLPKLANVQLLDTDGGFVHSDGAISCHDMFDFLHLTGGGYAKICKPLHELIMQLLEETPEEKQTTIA
* = called active by the depositor; x = no result shown. Most compounds without a hit are left out; they make up all but 3% or so of the library.

SMILES	PP5 primary	PAFAH2 FP inh	PAFAH1B3 FP inh	Fh CTSL1 inh	pPAFAH inh	PAFAH1B2 FP inh
CC1(C)CC2CC(C)(CN2C(=O)CN2C(=O)c3ccccc3C2=O)C1 (configuration not stated)	1.0	-7.9	3.9	-1.4	4.7	24.2*
CCOc1ccc(S(=O)(=O)Nc2cc(Sc3ncn[nH]3)c3oc(=O)sc3c2)cc1	0.8	x	x	-4.8	32.8*	x
Cc1ccc(NS(=O)(=O)c2cccs2)c(C)c1	3.2	-12.1	4.0	-2.4	27.6*	4.0
CCN(CC(=O)NCc1cccs1)C(=O)CCCOc1ccc(C(C)(C)C)cc1	5.3	-5.1	1.2	x	16.2	25.1*
O=C(COC(=O)c1ccc2ccccc2n1)Nc1ncc(C(F)(F)F)cc1Cl	2.2	8.9	2.0	-4.0	26.3*	-1.9
O=C(COc1ccc(F)cc1)N1CCCc2ccccc21	-0.9	0.2	5.9	1.2	13.8	2.4
Cc1nc2c(C(=O)NCCC(C)C)c[nH]n2c(=O)c1Cc1ccccc1F	4.2	6.1	19.3	6.8	30.8*	5.6
CC(C)NS(=O)(=O)c1ccc(CCC(=O)NCc2ccccn2)cc1	-4.1	7.8	16.9	-5.0	-2.7	3.5
CN(CC(=O)Nc1ccc(Cl)c(Cl)c1)C1CCCCC1	x	0.3	-6.7	x	x	8.4
Cc1ccc(C)c(S(=O)(=O)N2CCCC2CNC(=O)C(=O)NCc2ccccc2)c1 (configuration not stated)	-1.3	2.3	-1.7	2.8	5.8	11.8
OC[C@H]1O[C@@H](O[C@@H]2[C@@H](CO)O[C@@](O)(CO)[C@H]2O)[C@H](O)[C@@H](O)[C@H]1O	0.5	-1.8	8.0	-1.8	-2.3	6.2
CN(C)CC[C@@H](c1ccc(Cl)cc1)c1ccccn1	-1.2	0.9	1.4	-0.6	-2.6	-0.1
Cc1ccc(CCNC(=O)C2CC(c3cccc(F)c3)=NO2)cc1 (configuration not stated)	2.7	3.1	7.0	-3.4	-0.9	27.7*
CCn1cc([N+](=O)[O-])c(C(=O)Nc2ccn(Cc3ccccc3)n2)n1	0.4	-5.2	4.4	1.1	-3.3	1.4
O=C(c1ccc2c(=O)n(Cc3ccccc3Cl)c(=S)[nH]c2c1)N1CCCC1	-1.6	0.0	3.6	-0.2	3.1	4.2
O=c1[nH]c(=O)n(C(c2ccccc2)(c2ccccc2)c2ccccc2)cc1N(CCO)CCO	x	-0.1	-7.1	x	x	1.4
Cn1nccc1C(=O)Nc1ccn(C23CC4CC(CC(C4)C2)C3)n1	2.7	-1.6	1.5	1.9	4.4	24.4*
O=C1Nc2ccc(Cl)cc2/C1=C/C1CC=CCC1 (configuration not stated)	4.7	-0.2	8.8	46.7*	13.9	6.6
CCN(CC)c1ccc(/C=C2/C(=O)N(c3ccc([N+](=O)[O-])cc3)N=C2N2CCOCC2)cc1	2.4	x	x	0.7	2.1	x
O=C1NC(=S)SC1=C1CCCC1	1.7	4.0	-0.6	4.5	33.8*	1.8
COc1ccc(C)cc1NC(=O)CN1CCN(S(=O)(=O)c2ccc(Br)cc2)CC1	3.8	1.9	-2.6	0.8	-3.9	27.7*
CCn1c(SCC(=O)c2ccc3c(c2)OCCO3)nnc1-c1ccco1	2.2	-1.7	3.5	17.0*	-2.2	2.5
CSc1n[nH]c2nc3c(c(=O)n12)C1(CCCCC1)Cc1ccccc1-3	-1.5	44.5*	9.6	-2.8	6.3	91.4*
Cc1ccc(NC(=O)CN2CCOCC2)cc1C	2.6	-4.1	5.6	4.4	4.9	1.1
COc1cccc(NC(=O)c2cccc(N3C(=O)C4C5C=CC(C5)C4C3=O)c2)c1 (configuration not stated)	-0.6	-0.1	4.9	-0.1	1.7	1.3
SMILES	PP5 primary	PAFAH2 FP inh	PAFAH1B3 FP inh	Fh CTSL1 inh	pPAFAH inh	PAFAH1B2 FP inh
Cc1cccc2c1NC(=O)C2(c1ccc(O)cc1)c1ccc(O)cc1	2.7	8.5	0.5	-0.8	5.9	3.4
Cc1ccc(C(=O)c2ccccc2C(=O)OCC(=O)N2CCCC2)cc1	x	0.9	4.2	x	-6.9	1.4
CC1(CCC(=O)N2CCCC(Nc3ccc(F)cc3)C2)CC1 (configuration not stated)	1.9	2.0	7.9	-2.8	-4.3	28.9*
Cc1cc(C)c(C(=O)NCCCN2CCOCC2)c(C)c1	4.0	1.8	9.8	-4.7	3.1	-5.4
CCOC(=O)N1CCC(N2CCN(S(=O)(=O)c3ccc(Cl)cc3)CC2)CC1	3.0	5.4	-0.5	0.3	0.3	29.3*
Cc1csc(SCC(=O)NCCc2ccc(Cl)cc2)n1	-0.3	3.6	8.8	-1.3	7.3	32.5*

Compound activity as filed in PubChem BioAssay.
